# Results: article PMC4552634, “A New Set of Chemical Starting Points with Plasmodium falciparum Transmission-Blocking Potential for Antimalarial Drug Discovery” (PLoS ONE, 2015)
# Read-outs that look alike come from different tables or passages of the source. Among all 13,000 compounds or so, about 3,200 (25%) showed an effect of 50% or more. The list shows a part of the results.
# Test system: P. falciparum stage V gametocytes
# Design: BacTiter-Glo ATP luminescence viability of purified stage V gametocytes in 384-well plates, per cent inhibition versus DMSO
# Settings: 48 h, 5 µM, inhibitor
Structure (SMILES),% Inhibition [%],% Inhibition (% Inhibition) [%]
O=C(Nc1nccs1)c1cn(-c2ccccc2)nc1-c1ccc(Cl)s1 [TCMDC-123623],9.788,
Fc1cccc(COc2ccc(Nc3ncnc4sc(C#C[C@H]5CCCN5)cc34)cc2F)c1 [TCMDC-134429],-0.575,
CC(C)(C)c1cc(C(=O)N2CCN(c3ccc(C(F)(F)F)cn3)CC2)n(Cc2ccc(F)cc2)n1 [TCMDC-123791],22.03,
CNCCNCc1cccc(-c2ccc(-c3nc4ccccc4[nH]3)cc2)c1 [TCMDC-132839],24.41,
Nc1nc2c(cnn2CCCCCCCP(=O)(O)O)c(=O)[nH]1 [TCMDC-137339],21.15,
COc1ccc(Cl)cc1N1CCN(CCCNC(=O)c2ccc(-c3nc4cc(Cl)c(F)cc4[nH]3)c(F)c2)CC1 [TCMDC-140098],-15.17,
Cc1cc(NC(=O)Nc2ccc(C#N)cc2)c2ccccc2n1 [TCMDC-138956],16.86,
CC(C)N1CCN(C(CN2CCN(CCCOc3ccccc3-c3ccccc3)CC2)c2ccc(F)cc2)CC1 (stereo not drawn) [TCMDC-135499],44.69,
Oc1ccc(CCCNc2nc(NCc3cccc4ccccc34)nc(N3CCNCC3)n2)cc1 [TCMDC-133394],8.629,
CN1CCC(C(=O)Nc2cccc(-c3ccc(-c4nc5cc(C(F)(F)F)ccc5[nH]4)s3)c2)CC1 [TCMDC-132184],18.99,
Clc1ccc2c(NN=Cc3ccccc3)ccnc2c1 [TCMDC-123962],-43,
NC1CCCN(Cc2ccc(-c3ccc(-c4nc5ccccc5[nH]4)s3)cc2)C1 (stereo not drawn) [TCMDC-133849],41.97,
CC(OC(=O)c1ccc(C(=O)NCC2CC2)cc1)C(C)(C)C (stereo not drawn) [TCMDC-138180],11.69,
CCOC(=O)c1ccc(OCCOc2ccccc2)cc1 [TCMDC-125533],1.604,
Cc1cc(-c2ccc(CNCc3ccc(F)cc3)cc2)ccc1S(=O)(=O)NCCN1CCCC1 [TCMDC-132291],38.43,
CN(C)CCNc1nccc(N2CCc3ncnc(Nc4ccc(OCc5cccc(F)c5)c(Cl)c4)c3C2)n1 [TCMDC-135405],71.57,
CCCCN1CCN(CCCCNc2c3ccccc3nc3ccccc23)CC1 [TCMDC-137569],97.88,
N#Cc1ccc2c(c1)CN(CC[C@H]1CC[C@H](NC(=O)/C=C/c3c[nH]c4ccccc34)CC1)CC2 [TCMDC-139191],,-21.51
CCOc1ccccc1CCNC(C)Cc1ccc(C(=O)Nc2ccc(CC(C)NCCc3cccc(Cl)c3)cc2)cc1 (stereo not drawn) [TCMDC-139805],111.8,
Nc1c2c(nc3ccc(NC(=O)Cc4ccccc4)cc13)CCCC2 [TCMDC-139055],81.23,
Cc1ccccc1C1CCN(C2CCC(NC(=O)c3cncc(-c4ccccc4)c3)CC2)CC1 (stereo not drawn) [TCMDC-134111],-71.64,
COc1ccc2ccccc2c1CNCCCCCCNCc1c(OC)ccc2ccccc12 [TCMDC-137915],112.9,

Structure (SMILES),% Inhibition [%],% Inhibition (% Inhibition) [%]
O=C(Nc1ccccc1)Nc1cccc(-c2cccc(-c3nc4ccc(F)cc4[nH]3)c2)c1 [TCMDC-133154],-14.02,
O=C(/C=C/c1ccc(Cl)c(Cl)c1)NCCCCCCN1CCN(C(=O)Nc2ccc(OC(F)F)cc2)CC1 [TCMDC-135834],-53.7,
NCCNc1ccc([N+](=O)[O-])cc1C(=O)Nc1cccc(C(F)(F)F)c1 [TCMDC-123677],3.903,
CN1CCCC(CN2CCN(Cc3cccc(-c4ccc(-c5nc6ccc(C(F)(F)F)cc6[nH]5)cc4)c3)CC2)C1 (stereo not drawn) [TCMDC-133882],68.4,
CC(=O)Nc1cccc(C(=O)Nc2nc3ccc(-c4cc(=O)[nH]c(Nc5ccccc5Cl)n4)cc3[nH]2)c1 [TCMDC-135793],-20.56,
CS(=O)(=O)c1ccc(Nc2ncc(-c3ccc(S(C)(=O)=O)cc3)c(OCC(F)(F)F)n2)cc1 [TCMDC-138524],24.49,
NC(N)=Nc1nc(-c2ccc(N=C(N)N3CCC[C@H]3CN3CCCC3)cc2)cs1 [TCMDC-139612],25.87,
N=c1n(Cc2ccccc2)c2ccccc2n1CC(O)c1ccc(Cl)c(Cl)c1 (stereo not drawn) [TCMDC-124061],50.12,
N#Cc1ccc2c(c1)CCN(CCC1CCC(NC(=O)Nc3ccnc4ccccc34)CC1)C2 (stereo not drawn) [TCMDC-139289],-21.63,
COC(=O)c1cccc(CN(CCC(O)(C(F)(F)F)C(F)(F)F)C(=O)CC2CCCC2)c1 [TCMDC-133482],48.89,
CC(C)CNCc1ccc(-c2cccc(CN(C(=O)CCC3CCCC3)C3CCN(Cc4ccccc4)CC3)c2)cc1 [TCMDC-140551],80.54,
O=C(Nc1ccccc1)N(Cc1cccc(-c2ccc(CNC3CCCC3)cc2)c1)C1CCN(Cc2ccccc2)CC1 [TCMDC-140589],100.6,
Cc1cccc(-c2nc3cc(NC(=O)c4ccc([N+](=O)[O-])o4)ccc3o2)c1 [TCMDC-123925],17.49,
CC(C)CN1CCCN(Cc2cccc(NC(=O)c3ccc(-c4ccccc4)cc3)c2)CC1 [TCMDC-141841],-91.11,
Clc1ccc2c(NCc3ccccc3)ccnc2c1 [TCMDC-125506],-30.27,
NC1CCCN(Cc2cccc(-c3ccc(-c4nc5ccc(F)cc5[nH]4)cc3)c2)C1 (stereo not drawn) [TCMDC-133855],20.47,
COc1ccc(-c2cccc(NC(=O)c3cccc(C#N)c3)c2)cc1CN(C)CCN(C)C [TCMDC-133339],13.46,
CCCc1cc(Cc2cnc(N)nc2N)cc(CC)c1OC [TCMDC-137693],21.32,
CCOc1cc(C)ccc1N(C1CCN(CCCCNC(=O)c2ccc(-c3ccc(C(F)(F)F)cc3)cc2)CC1)S(=O)(=O)c1ccccc1 [TCMDC-138637],32.99,
O=C(NCC1CCN(C/C=C/c2ccccc2)CC1)Nc1ccc(Oc2ccccc2)cc1 [TCMDC-139153],95.36,
CC(=O)Oc1c(C(=O)C2CCC(C(C)(C)C)CC2)c(OC(C)=O)c2ccccc2c1OC(C)=O (stereo not drawn) [TCMDC-138179],0.9625,
Cl.Oc1ccc(Nc2nc(NCC3CCCO3)c3ccccc3n2)cc1 (stereo not drawn) [TCMDC-123730],79.07,

Structure (SMILES),% Inhibition [%],% Inhibition (% Inhibition) [%]
CC(C)c1cc(N)c2cc(NC(=O)COCC(=O)Nc3ccc4nc(C(C)C)cc(N)c4c3)ccc2n1 [TCMDC-140151],20.51,
O=c1cc(NCCCNCc2cccc(OC(F)(F)F)c2)[nH]c2ccccc12 [TCMDC-139418],80.26,
Cc1cnc(NCC2CCCCC2)nc1NCC(=O)Nc1ccccc1 [TCMDC-134753],-41.32,
COc1ccc(CCNCc2cc3c(C(C)(C)C)nn(-c4ccc(Cl)cc4)c3[nH]c2=O)cc1OC [TCMDC-125351],40.9,
CN(c1ccc(F)cc1)S(=O)(=O)c1ccc(Cl)c(C(=O)Nc2cccc(C#N)c2)c1 [TCMDC-123717],11.84,
CCOC(=O)CCCCOc1c(OC)cc(Cc2cnc(N)nc2N)cc1OC [TCMDC-137291],2.332,
CC(CN1CCN(CC(c2ccc(F)cc2)N2CCN(C)CC2)CC1)C(=O)c1ccc(O)cc1 (stereo not drawn) [TCMDC-125496],29.96,
FC(F)(F)Oc1ccc(-c2cnc3ccc(NCc4ccncc4)nn23)cc1 [TCMDC-136681],34.75,
CS(=O)(=O)CCNCc1nc(-c2ccc3ncnc(Nc4ccc(OCc5ccccc5)c(Cl)c4)c3c2)cs1 [TCMDC-138497],-10.86,
Cc1cnc(C(=O)Nc2cccc(-c3cccc(-c4nc5ccc(F)cc5[nH]4)c3)c2)cn1 [TCMDC-137027],68.21,
Cc1ccc(NC(=O)c2cccc(CN3CCCN(Cc4cccc(O)c4)CC3)c2)cc1C [TCMDC-135979],91.29,
CCCCCN1CCC(NC(=O)c2ccc(C(=O)Nc3ccc(C(C)C)cc3)cc2)C1 (stereo not drawn) [TCMDC-136744],-20.17,
COc1cccc(C(=O)NCCc2cccc(Cl)c2)c1Oc1ccccc1 [TCMDC-141237],-16.09,
Cc1ccc(NC(=O)C(C)Sc2n[nH]c(-c3ccccc3Br)n2)cc1 (stereo not drawn) [TCMDC-125166],75.62,
CN(c1ccc(NC(=O)c2cccc(F)c2)cc1)C1CCCN(Cc2cccc(O)c2)C1 (stereo not drawn) [TCMDC-134957],-38.33,
O=C(Cc1ccccc1)NC(CCN1CCC(NC(=O)c2ccc(Cl)cc2)CC1)c1ccc(Cl)c(Cl)c1 (stereo not drawn) [TCMDC-141709],-3.295,
Cc1ccc2c(O)c([N+](=O)[O-])c(=O)[nH]c2c1 [TCMDC-131383],0.04547,
Cc1[nH]c2ccc(-c3ccccc3)cc2c(=O)c1Br [TCMDC-135426],61.46,
O=C(NC1CCCCC1)N(Cc1cccc(-c2cccc(CNC3CCCC3)c2)c1)C1CCN(Cc2ccccc2)CC1 [TCMDC-140630],102.1,
CCCc1cc(C)ccc1OCCCON1C(N)=NC(N)=NC1(C)C [TCMDC-131320],40.89,
O=C(NC1CCC(CN2CCC(c3c[nH]c4ccccc34)CC2)CC1)c1cc2cccc([N+](=O)[O-])c2[nH]1 (stereo not drawn) [TCMDC-139879],95.83,
Fc1ccc(Nc2ccnc3cc(-c4ccc(CN5CCOCC5)o4)ccc23)c(Cl)c1 [TCMDC-138450],-9.806,
